We go through eight compounds from PubChem BioAssay (NCI).

Compounds without any hit were thinned out: in the full panel of roughly 83,000, 20% have a hit.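 Activity criterion: percent growth below 10, measured after cells in 96-well plates were exposed to a single compound concentration for 48 hours.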 Active and inactive are the calls of the source.

Assay in all cases: NCI-60 one-dose screen, 48 h (100 = growth as untreated, 0 = no growth, -100 = all killed)
One experiment relates to SN12C renal. As to conditions: 10 µM.
The next experiment relates to UO-31 renal. As to conditions: 10 µM.
The test system of another experiment is TK-10 renal. As to conditions: 10 µM.
A further experiment relates to ACHN renal. Particulars: 10 µM.
For the next experiment, the system named is CAKI-1 renal. Particulars: 10 µM.
A further experiment concerns A498 renal. Particulars: 10 µM.
The subject of the next experiment is CCRF-CEM leukemia. As to conditions: 10 µM.
The next experiment relates to MOLT-4 leukemia. As to conditions: 10 µM.
In the next experiment the test system is SR leukemia. As to conditions: 10 µM unless noted.
In a further experiment the test system is RPMI-8226 leukemia. As to conditions: 10 µM.
For a further experiment, the system named is OVCAR-8 ovarian. As to conditions: 10 µM.
In a further experiment the test system is OVCAR-5 ovarian. As to conditions: 10 µM.
The subject of a further experiment is OVCAR-4 ovarian. As to conditions: 10 µM.
A further experiment concerns SK-OV-3 ovarian. Particulars: 10 µM.
Another experiment relates to IGROV1 ovarian. As to conditions: 10 µM.
The test system of the next experiment is HS 578T breast. Particulars: 10 µM.
The subject of a further experiment is NCI/ADR-RES ovarian. Particulars: 10 µM.
The next experiment deals with EKVX NSCLC. Particulars: 10 µM.
A further experiment has as its system SK-MEL-2 melanoma. As to conditions: 10 µM.
The next experiment deals with OVCAR-3 ovarian. Particulars: 10 µM.

`O=C1C=C(O)c2ccccc2C1=O.[Ag]`: the growth in the experiment with SN12C renal is 103% (inactive); with UO-31 renal it was 82.9% (inactive); in the experiment with TK-10 renal, 157% (inactive); in the experiment with ACHN renal, 95.2% (inactive); in the experiment on CAKI-1 renal, 94.4% (inactive); with A498 renal it was 93.3% (inactive). In addition, the growth in the experiment with CCRF-CEM leukemia was 101% (inactive); in the experiment on MOLT-4 leukemia, 105% (inactive); in the experiment on SR leukemia, 103% (inactive); in the experiment with RPMI-8226 leukemia, 104% (inactive); in the experiment with OVCAR-8 ovarian, 95.4% (inactive); in the experiment with OVCAR-5 ovarian, 115% (inactive). Moreover, the growth in the experiment with OVCAR-4 ovarian is 95.4% (inactive); in the experiment with SK-OV-3 ovarian, 137% (inactive); in the experiment with IGROV1 ovarian it was 105% (inactive); with HS 578T breast it was 96.7% (inactive); in the experiment on NCI/ADR-RES ovarian, 109% (inactive).
For `COc1ccc(CC(=O)c2ccc(O)cc2O)cc1`, the growth with EKVX NSCLC was 104% (inactive); in the experiment on SN12C renal, 123% (inactive); in the experiment on UO-31 renal, 98.5% (inactive); in the experiment with ACHN renal, 118% (inactive); with A498 renal, 128% (inactive); in the experiment on CCRF-CEM leukemia, 104% (inactive). Moreover, the growth in the experiment with OVCAR-8 ovarian was 92.8% (inactive); in the experiment with OVCAR-5 ovarian, 105% (inactive); in the experiment on OVCAR-4 ovarian, 99.2% (inactive); in the experiment on SK-OV-3 ovarian, 163% (inactive); in the experiment with IGROV1 ovarian, 122% (inactive); with HS 578T breast, 108% (inactive). In addition, the growth in the experiment on NCI/ADR-RES ovarian is 105% (inactive).
Regarding `CCO/C=C1\SC(=S)N(c2cccc(O)c2)C1=O`, the growth in the experiment on SK-MEL-2 melanoma was 87.4% (inactive); in the experiment on SN12C renal, 98.1% (inactive); with UO-31 renal, 79.5% (inactive); in the experiment on TK-10 renal, 88.3% (inactive); with ACHN renal it was 102% (inactive); with CAKI-1 renal it was 98.9% (inactive). Besides, the growth is 118% (inactive) with A498 renal; 96.7% (inactive) with MOLT-4 leukemia; 85% (inactive) in the experiment on SR leukemia; 94.6% (inactive) in the experiment with RPMI-8226 leukemia; 99.4% (inactive) in the experiment on OVCAR-8 ovarian; 97.8% (inactive) in the experiment on OVCAR-5 ovarian. Further, the growth in the experiment on OVCAR-4 ovarian was 93.8% (inactive); in the experiment with SK-OV-3 ovarian, 91.9% (inactive); in the experiment with IGROV1 ovarian, 99.2% (inactive); with HS 578T breast, 108% (inactive); with NCI/ADR-RES ovarian it was 107% (inactive).
In the case of `CSC1SCC2C(=O)N(C)C(C(C)C)C(=O)OCC(NC(=O)c3cnc4ccccc4n3)C(=O)NC(C)C(=O)N(C)C1C(=O)N(C)C(C(C)C)C(=O)OCC(NC(=O)c1cnc3ccccc3n1)C(=O)NC(C)C(=O)N2C` (centres undefined), the growth was -28.3% (active) with SK-MEL-2 melanoma; -8.18% (active) in the experiment with EKVX NSCLC; 8.11% (active) with SN12C renal; 13.4% (inactive) in the experiment with UO-31 renal; 2.44% (active) in the experiment on ACHN renal; -13% (active) in the experiment on CAKI-1 renal. The growth in the experiment on A498 renal was -76.6% (active); with CCRF-CEM leukemia it was -25.7% (active); in the experiment with MOLT-4 leukemia it was -33.8% (active); with SR leukemia, -37.7% (active); in the experiment with RPMI-8226 leukemia, -30% (active); with OVCAR-5 ovarian it was 2.94% (active). Besides, the growth with OVCAR-4 ovarian is 1.22% (active); in the experiment on SK-OV-3 ovarian, 15.5% (inactive); with IGROV1 ovarian, 0.149% (active); with HS 578T breast, -60.8% (active); in the experiment with NCI/ADR-RES ovarian, 7.62% (active).
For the compound `Clc1cc(Cl)c(Cl)nn1`, the growth in the experiment with SK-MEL-2 melanoma was 99.9% (inactive); in the experiment on EKVX NSCLC, 115% (inactive); in the experiment on SN12C renal it was 98% (inactive); with UO-31 renal, 106% (inactive); with ACHN renal, 113% (inactive); in the experiment with CAKI-1 renal, 109% (inactive). Besides, the growth in the experiment with A498 renal is 109% (inactive); with CCRF-CEM leukemia it was 88.7% (inactive); with SR leukemia it was 72% (inactive); with RPMI-8226 leukemia, 75.6% (inactive); in the experiment on OVCAR-8 ovarian, 94.1% (inactive); in the experiment on OVCAR-5 ovarian, 115% (inactive). Further, the growth in the experiment on OVCAR-4 ovarian is 109% (inactive); in the experiment with SK-OV-3 ovarian, 95.2% (inactive); in the experiment on IGROV1 ovarian it was 107% (inactive); with HS 578T breast, 101% (inactive); in the experiment on NCI/ADR-RES ovarian, 107% (inactive).
On to `OCC(O)C(O)C(O)C(/C=N/Nc1ccccc1)=N/Nc1ccccc1` (centres undefined), for which the growth in the experiment with SK-MEL-2 melanoma was 121% (inactive); in the experiment with SN12C renal, 95.9% (inactive); with UO-31 renal, 61.1% (inactive); with ACHN renal, 67.5% (inactive); in the experiment on CAKI-1 renal, 78% (inactive); with A498 renal, 43.9% (inactive). The growth in the experiment on CCRF-CEM leukemia was 75.4% (inactive); in the experiment on MOLT-4 leukemia, 101% (inactive); with SR leukemia it was 58.8% (inactive); in the experiment on RPMI-8226 leukemia it was 92.2% (inactive); in the experiment on OVCAR-8 ovarian, 92.6% (inactive); in the experiment on OVCAR-5 ovarian, 82.3% (inactive). Further, the growth in the experiment on OVCAR-4 ovarian is 93.1% (inactive); with SK-OV-3 ovarian, 99.5% (inactive); with IGROV1 ovarian, 83.4% (inactive); in the experiment with OVCAR-3 ovarian, 90.4% (inactive); in the experiment with HS 578T breast it was 79.7% (inactive); with NCI/ADR-RES ovarian it was 79.8% (inactive).
`CN1CCN(CCCN2c3ccccc3Sc3ccc(C(F)(F)F)cc32)CC1`: the growth with SK-MEL-2 melanoma is 88.1% (inactive); in the experiment with EKVX NSCLC, 66.9% (inactive); in the experiment on SN12C renal it was 57% (inactive); in the experiment on UO-31 renal it was 35.1% (inactive); in the experiment with ACHN renal it was 46.6% (inactive); in the experiment with CAKI-1 renal, 34% (inactive). Besides, the growth is 70.2% (inactive) with A498 renal; 50.2% (inactive) with CCRF-CEM leukemia; 37.6% (inactive) with MOLT-4 leukemia; 14.2% (inactive) with SR leukemia; -7.1% (active) in the experiment with RPMI-8226 leukemia; 78.2% (inactive) in the experiment with OVCAR-8 ovarian. The growth in the experiment with OVCAR-4 ovarian was 71.2% (inactive); with SK-OV-3 ovarian, 92.4% (inactive); in the experiment with IGROV1 ovarian, 40.7% (inactive); with HS 578T breast it was 60.4% (inactive); with NCI/ADR-RES ovarian, 70.8% (inactive).
`CC(=O)Nc1cc(C)ccc1C`: the growth was 101% (inactive) in the experiment on SK-MEL-2 melanoma; 99.9% (inactive) with EKVX NSCLC; 101% (inactive) in the experiment on SN12C renal; 88.1% (inactive) in the experiment on UO-31 renal; 106% (inactive) in the experiment with ACHN renal; 98.6% (inactive) with CAKI-1 renal. Also, the growth in the experiment on A498 renal is 83.8% (inactive); in the experiment on CCRF-CEM leukemia it was 128% (inactive); in the experiment on MOLT-4 leukemia, 110% (inactive); in the experiment on SR leukemia, 98.8% (inactive); in the experiment on RPMI-8226 leukemia, 117% (inactive); in the experiment with OVCAR-8 ovarian, 104% (inactive). For the same compound, the growth is 102% (inactive) in the experiment on OVCAR-5 ovarian; 104% (inactive) in the experiment on OVCAR-4 ovarian; 102% (inactive) in the experiment with SK-OV-3 ovarian; 108% (inactive) in the experiment with IGROV1 ovarian; 90.4% (inactive) in the experiment on HS 578T breast; 103% (inactive) with NCI/ADR-RES ovarian.
